# Hit rate of the full screen: of about 310,000 compounds, about 1,000 (0.32%) were called active. The rule behind the calls is not given here. These entries were drawn from the full list. Results with a measured potency or affinity are listed apart.
# Assay: PhoP regulon inhibitors, Salmonella typhi PhoP promoter GFP reporter, confirmatory (AID 1850);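 note: 0% = induced wells with vehicle and 100% = uninduced wells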
# Details: fluorescence, 4 h, at 50 µM, active compounds read high
row,SMILES,inhibition
1,Cc1ccc(CN2CCCN(Cc3ccc(F)cc3Cl)S2(=O)=O)cc1,0.28% (inactive)
2,O=C(O)C1CC(O)CN1c1nc(Cl)ccc1[N+](=O)[O-] (configuration not stated),4.36% (inactive)
3,O=C1CC2(CCCC2)Oc2ccccc21,9.18% (inactive)
4,CC(C)(C)c1cc(NCc2ccccn2)n2ncc(-c3ccc(Cl)cc3)c2n1,-9.09% (inactive)
5,CC(C)(C)c1cc(NCCCn2ccnc2)n2ncc(-c3ccccc3)c2n1,12.3% (inactive)
6,CC(C)(C)c1cc(NCCCn2ccnc2)n2ncc(-c3ccc(Cl)cc3)c2n1,-8.35% (inactive)
7,CC(C)Nc1cc(C(C)(C)C)nc2c(-c3ccccc3)cnn12,0.99% (inactive)
8,COC(=O)[C@@H](NC(=O)N1CCC(Cc2ccccc2)CC1)C(C)C,-13.1% (inactive)
9,CC(C)C(C(=O)NCC1CCCO1)N(C(=O)CNS(=O)(=O)c1ccc(F)cc1)C1CCCCC1 (configuration not stated),-5.01% (inactive)
10,Cc1ccccc1NC1=NC(C)(C)N=C(N)N1,2.17% (inactive)
11,Cc1cccc(C)c1NC1=NC(C)(C)N=C(N)N1,-2.14% (inactive)
12,Cc1cccc(NC2=NC(C)(C)N=C(N)N2)c1,-5.24% (inactive)
13,CC1(C)N=C(N)NC(Nc2ccccc2)=N1,3.29% (inactive)
14,CCCCC(=O)N/N=C/c1ccc(N2CCOCC2)c([N+](=O)[O-])c1,5.66% (inactive)
15,O=C(c1cc(Cl)cc(Cl)c1)N1CCN(c2cc(C(F)(F)F)nc3ccccc23)CC1,0.46% (inactive)
16,CN1N=C(C(C)(C)C)CC1=O,-12.7% (inactive)
17,OCCC1CN(Cc2nc3ccccc3[nH]2)CCN1C1CCCC1 (configuration not stated),3.25% (inactive)
18,COc1cc(C(=O)ON=C2C=C(C)C(=O)C(C)=C2)cc(OC)c1OC,-6.42% (inactive)
19,COc1cc(C(=O)O/N=C2/C=C(C)C(=O)C=C2C)cc(OC)c1OC,-6.02% (inactive)
20,CCc1ccccc1N(CC(=O)N1CCCC1)S(C)(=O)=O,6.01% (inactive)
21,CCNc1c2c(nc3ccccc13)CC(C)(C)CC2=O,-3.19% (inactive)
22,Cc1c2c(nc3ccccc13)CC(C)(C)CC2=O,-15.3% (inactive)
23,CCC(=NCc1cccnc1)c1c(O)n(-c2ccc(C)cc2)c(=O)[nH]c1=O,-4.52% (inactive)
24,O=C(COc1ccc2c3c(c(=O)oc2c1)CCC3)N[C@@H](CSCc1ccccc1)C(=O)O,11.7% (inactive)
25,N#C/C(=C\c1cc(O)c(O)c(O)c1)C(N)=O,5.26% (inactive)

row,SMILES,inhibition
1,CCOC(=O)c1ccc(CNCc2ccccc2)cc1,-2.61% (inactive)
2,CCOC(=O)c1ccc(CNCc2ccc(C)cc2)cc1,-2.32% (inactive)
3,Cc1noc(C)c1COc1ccc(C(=O)N2CCN(S(=O)(=O)c3ccc(Cl)cc3)CC2)cc1,-8.91% (inactive)
4,CSc1ccccc1NC(=O)CN(C)C(=O)CCc1c[nH]c2ccccc12,2.89% (inactive)
5,CNCCCOc1ccc(Cl)cc1C(C)(C)C,18.7% (inactive)
6,CC(C)(C)c1ccc(OCCON2C(=O)CCC2=O)c(Cl)c1,10.3% (inactive)
7,CCCCNC(=O)c1cccc(NC(=O)C(=O)c2ccccc2NC(C)=O)c1,0.04% (inactive)
8,Cc1ccc(-c2csc(N=C(N)N)n2)cc1,3.62% (inactive)
9,COc1ccc(-c2csc(N=C(N)N)n2)cc1,4.34% (inactive)
10,O=C(N1CCOCC1)N1CCN(S(=O)(=O)N2CCCCC2)CC1,5.81% (inactive)
11,COc1ccc(NC2CCCN(C(=O)C3=NN(C)C(=O)CC3)C2)cc1OC (configuration not stated),-1.12% (inactive)
12,Cc1cccc(N2CCN(Cc3nc(-c4cccc(Cl)c4)oc3C)CC2)n1,-3.9% (inactive)
13,Oc1[nH]c2ccc(Br)cc2c1N=Nc1ccc(F)cc1,-81.9% (inactive)
14,Cc1cc(=O)c2cc(Br)ccc2[nH]1,6.88% (inactive)
15,O=C(NCC1CCCO1)c1onc(CSc2ccc(F)c(F)c2)c1C(=O)O (configuration not stated),1.53% (inactive)
16,C=CCNC(=O)CN1CCC(c2nc3cc(C)c(C)cc3[nH]2)CC1,2.77% (inactive)
17,O=[N+]([O-])c1ccc(/C=N/N2CCCCC2)cc1,2.58% (inactive)
18,CCOc1ccc(-c2c(C(=O)N/N=C/c3ccc(OC)cc3)nnn2-c2nonc2N)cc1,-14% (inactive)
19,O=C(Cc1ccc(Cl)cc1)Nc1ccc(S(=O)(=O)Nc2cnc3ccccc3n2)cc1,-6.63% (inactive)
20,CC1CCCCC1NC(=O)c1ccc(NS(=O)(=O)c2ccc3[nH]c(=O)[nH]c3c2)cc1 (configuration not stated),0.81% (inactive)
21,CC(=O)Oc1c(C)cc(Cl)cc1C(=O)Nc1ccc([N+](=O)[O-])cc1Cl,3.87% (inactive)
22,Cc1ccc(NC(=O)c2cc([N+](=O)[O-])ccc2Cl)c(O)c1,4.62% (inactive)
23,CC[C@H](C)Cc1cn([C@@H](CCCCN)C(=O)NCCCCCCCCCCC(=O)N2CCNCC2)nn1,1.01% (inactive)
24,CCOC(=O)N1CCN(C(=O)c2cc(COc3ccc4ncccc4c3)on2)CC1,-2.35% (inactive)
25,CCc1ccc(CNCCc2ccccc2F)cc1,19.3% (inactive)

row,SMILES,inhibition
1,COc1cc(OC)c(OC)cc1CNCCc1ccc(F)cc1,1.12% (inactive)
2,CCc1ccc(CNCCc2ccc(F)cc2)cc1,7.65% (inactive)
3,Fc1ccc(CNCCc2ccccc2F)cc1,20.1% (inactive)
4,COc1cccc(CNCCc2cccc(F)c2)c1OC,6.94% (inactive)
5,Fc1ccc(CCNCc2cccc(Cl)c2)cc1,-1.17% (inactive)
6,COc1cccc(CNCCc2ccccc2)c1OC,15.4% (inactive)
7,COc1cc(OC)c(OC)cc1CNCCc1cccc(F)c1,3.05% (inactive)
8,CCN(c1ccccc1)S(=O)(=O)c1csc(C(N)=O)c1,1.57% (inactive)
9,O=C(CS(=O)(=O)c1ccc(Cl)cc1)Nc1nnc(-c2cccs2)o1,-4.66% (inactive)
10,CC(C)C(NC(=O)/C=C/c1cccc([N+](=O)[O-])c1)C(C)C,-9.13% (inactive)
11,CCOC(=O)N1CCC(NC(=O)c2cnn3c(C(F)(F)F)cc(-c4cccc(OC)c4)nc23)CC1,-1% (inactive)
12,COc1ccccc1S(=O)(=O)CC(O)COc1ccccc1Cl (configuration not stated),-5.18% (inactive)
13,CN(CCc1ccccn1)C(=O)Nc1ccc(F)cc1,-7.13% (inactive)
14,COc1ccc(-c2ccc(CCC(=O)O)n2NC(=O)c2cccs2)cc1,-5.76% (inactive)
15,CN(CC(=O)Nc1ccccc1Cl)C(=O)COC(=O)c1cc([N+](=O)[O-])ccc1N1CCOCC1,-1.8% (inactive)
16,Brc1ccc(CNCc2cccs2)cc1,-4.52% (inactive)
17,Fc1ccc(CNCCc2ccccc2)cc1,14.4% (inactive)
18,c1csc(CNCc2ccncc2)c1,1.76% (inactive)
19,Fc1ccc(CNCc2ccccc2Cl)cc1,10.6% (inactive)
20,O=C(COc1ccc(Br)cc1)N1CCN(Cc2c[nH]c3ccccc23)CC1,1.07% (inactive)
21,O=C(NCc1ccco1)/C(=C\c1ccco1)NC(=O)c1ccco1,-9.29% (inactive)
22,CC1=NN(c2ccc([N+](=O)[O-])cc2)C(c2ccccc2)C1 (configuration not stated),-7.1% (inactive)
23,CC1(C)CC(=O)C2=C(C1)NC(=O)CC2c1cc(F)ccc1F (configuration not stated),8.24% (inactive)
24,CC1(C)C2CCC1(CS(=O)(=O)N1CCN(c3ccc(F)cc3)CC1)C(=O)C2 (configuration not stated),-7.85% (inactive)
25,COc1ccc(S(=O)(=O)NC(C)C(=O)NCc2cccnc2)cc1Cl (configuration not stated),-1.39% (inactive)

row,SMILES,inhibition
1,Cc1ccc2c(c1)C1CN(C)CCC1N2S(=O)(=O)c1ccccc1 (configuration not stated),4.23% (inactive)
2,Cc1ccc2c(c1)[C@@H]1CN(C)CC[C@@H]1N2S(=O)(=O)c1ccc([N+](=O)[O-])cc1,0.95% (inactive)
3,CN(C)c1cc[n+](CC(=O)c2ccc(OC(F)F)cc2)cc1,19.8% (inactive)
4,COc1ccc(CNC(=O)c2cc(COc3c(F)cccc3F)on2)cc1OC,-2.31% (inactive)
5,O=C(O)CCc1ccc(-c2ccc(Br)cc2)n1-c1cccc(O)c1,-2.3% (inactive)
6,CCCCCOC(=O)CSc1nc2c(c(=O)[nH]c(=O)n2C)n1CCc1ccccc1,2.47% (inactive)
7,COCc1c(C(=O)OCC(=O)N2c3ccccc3CC2C)oc2ccccc12 (configuration not stated),-3.75% (inactive)
8,CC(C)CCC(CCNCc1ccccn1)c1ccc2c(c1)OCO2 (configuration not stated),21.8% (inactive)
9,CC(C)C(CCNCc1ccccn1)c1ccc(Cl)cc1 (configuration not stated),-0.74% (inactive)
10,CC(=O)n1cc([C@H]2C=C(C(N)=O)O[C@@H](OCc3ccc(CO)cc3)C2)c2ccccc21,2.45% (inactive)
11,CCCCOC(=O)C[N+](C)(C)CCOC1CC2CCC1(C)C2(C)C (configuration not stated),-1.52% (inactive)
12,CCCOC(=O)C[N+](C)(C)CCOC1CC2CCC1(C)C2(C)C (configuration not stated),-4.95% (inactive)
13,Cc1ccc(Nc2ccc([N+](=O)[O-])ccc2=O)cc1,-3.8% (inactive)
14,Cc1cccc(C(=O)NCC(=O)N2CCN(c3ccc(Cl)cc3)CC2)c1,4.53% (inactive)
15,Cc1cc(C)nc(NCCO)n1,1.84% (inactive)
16,Fc1ccccc1Sc1ccccc1CNC1=NCCN1,2.16% (inactive)
17,Fc1ccc(Sc2ccccc2CNC2=NCCN2)cc1,-8.62% (inactive)
18,COc1ccc(C)cc1NC(=O)C1CCN(S(=O)(=O)c2ccc3c(c2)NC(=O)CO3)CC1,-3.38% (inactive)
19,CCCCn1c(N)c(N(CC(C)C)C(=O)c2cc(-c3ccc(OC)c(OC)c3)nc3ccccc23)c(=O)[nH]c1=O,11.8% (inactive)
20,CC(=O)c1cc(C(=O)NC2CCCc3c2cnn3-c2cc(C)cc(C)c2)[nH]n1 (configuration not stated),-9.06% (inactive)
21,O=C(Nc1nc2ccccc2[nH]1)c1cccc(F)c1,0.03% (inactive)
22,CC(C)n1cnc2c(Nc3cccc(F)c3)nc(NCCO)nc21,-14.7% (inactive)

# Reference: PubChem BioAssay AID1850 (Southern Research Specialized Biocontainment Screening …, 2009)
